Source: PubChem BioAssay (Tox21)
Inconclusive results are not listed. Entries that show only a call come without a potency. A number with no mark means an inactive call. Active and inactive are the calls of the source. Unless noted, calls follow the shape of the dose curve; as a rule, active = well fitted curve in the direction sought with a large enough effect in the repeat runs; inconclusive = weak or mixed curves; inactive = no such curve, though single readings can be large; an effect the other way counts as inactive or inconclusive.

Assays:
[1] = qHTS assay to identify small molecule antagonists of the estrogen related receptor (ERR) signaling pathway from Tox21 library - cell viability counter screen (AID 1224834); also: nearly all actives have a fitted effect of over 30% in size; also: potency is read from the fitted curve at half-maximal effect
Summary of the method: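 In this quantitative HTS format, ERR cells receive compounds in DMSO and are incubated for 17.5 h at 37 C. Live-cell protease activity is then detected with CellTiter-Fluor.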

[2] = molecular target: Luciferin 4-monooxygenase (Photinus pyralis) (UniProt P08659); experiment: qHTS assay to identify small molecule inhibitors of firefly luciferase (AID 1224835); also: nearly all actives have a fitted effect of over 25% in size; also: potency is read from the fitted curve at half-maximal effect
Luciferin 4-monooxygenase (Photinus pyralis), sequence (P08659 whole entry, looked up): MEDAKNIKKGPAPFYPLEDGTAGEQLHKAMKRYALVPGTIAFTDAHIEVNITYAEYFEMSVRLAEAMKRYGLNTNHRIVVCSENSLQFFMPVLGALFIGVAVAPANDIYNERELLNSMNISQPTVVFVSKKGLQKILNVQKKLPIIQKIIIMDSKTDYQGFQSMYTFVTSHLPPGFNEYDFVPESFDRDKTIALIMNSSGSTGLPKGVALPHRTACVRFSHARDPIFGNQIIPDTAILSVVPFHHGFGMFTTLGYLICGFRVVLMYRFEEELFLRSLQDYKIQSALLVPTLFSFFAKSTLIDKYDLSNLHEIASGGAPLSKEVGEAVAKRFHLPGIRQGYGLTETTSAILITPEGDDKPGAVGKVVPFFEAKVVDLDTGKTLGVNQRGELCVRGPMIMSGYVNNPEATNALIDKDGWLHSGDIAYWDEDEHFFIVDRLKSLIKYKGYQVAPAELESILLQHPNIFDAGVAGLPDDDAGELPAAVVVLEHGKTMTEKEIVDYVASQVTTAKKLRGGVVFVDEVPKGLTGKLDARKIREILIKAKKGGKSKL
Summary of the method: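 Quantitative HTS format; KM concentrations of both substrates. Purified P. pyralis FLuc activity quantified from luminescence images.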

[3] = qHTS assay to identify small molecule antagonists of the constitutive androstane receptor (CAR) signaling pathway - cell viability counter screen (AID 1224837); also: nearly all actives have a fitted effect of over 45% in size; also: potency is read from the fitted curve at half-maximal effect; as to activity change, negative = cytotoxicity: series mostly up to about 92 µM
Summary of the method: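 In quantitative HTS format, compounds at 15 concentrations were applied to HepG2 cells double-transfected with hCAR and CYP2B6-2.2kb under 50 nM CITCO stimulation; live-cell protease activity was read after 23 hr via CellTiter-Fluor.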

[4] = molecular target: Nuclear receptor subfamily 1 group I member 3 (Homo sapiens) (UniProt Q14994); experiment: qHTS assay to identify small molecule agonists of the constitutive androstane receptor (CAR) signaling pathway (AID 1224839); also: nearly all actives have a fitted effect of over 15% in size; also: potency is read from the fitted curve at half-maximal effect;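 as to activation: HepG2 cells stably carrying human CAR and a CYP2B6 luciferase reporter; series mostly up to about 92 µM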
Nuclear receptor subfamily 1 group I member 3 (Homo sapiens), sequence (Q14994 whole entry, looked up): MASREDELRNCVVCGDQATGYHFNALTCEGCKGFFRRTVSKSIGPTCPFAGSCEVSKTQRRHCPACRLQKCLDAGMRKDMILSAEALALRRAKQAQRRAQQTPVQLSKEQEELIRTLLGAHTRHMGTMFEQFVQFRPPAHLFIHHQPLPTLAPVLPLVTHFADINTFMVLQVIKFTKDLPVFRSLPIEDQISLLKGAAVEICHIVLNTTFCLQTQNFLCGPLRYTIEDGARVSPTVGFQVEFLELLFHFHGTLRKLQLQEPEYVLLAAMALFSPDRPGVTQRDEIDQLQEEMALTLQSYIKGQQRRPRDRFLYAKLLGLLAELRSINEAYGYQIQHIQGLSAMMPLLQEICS
Summary of the method: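 Compounds tested at 15 concentrations on HepG2 cells stably harbouring hCAR and CYP2B6-2.2kb reporter constructs, co-treated with PK11195 (0.75 uM final), 24 h at 37 C; luminescent reporter signal quantified.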

[5] = qHTS assay to identify small molecule antagonists of the estrogen related receptor signaling pathway with the pleiotropic PPARgamma coactivator (PGC) from Tox21 10K library - cell viability counter screen (AID 1224840; active = well fitted cell-killing curve with a large enough effect in the repeat runs, not every such curve was filed as active; also: nearly all actives have a fitted effect of over 40% in size; also: potency is read from the fitted curve at half-maximal effect)
Summary of the method: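 Viability counter screen, PGC/ERR cells: 17.5 h compound exposure at 37 C, CellTiter-Fluor fluorescence endpoint.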

[6] = qHTS assay to identify small molecule agonists of the estrogen related receptor signaling pathway with the pleiotropic PPARgamma coactivator (PGC) from Tox21 10K library (AID 1224842); also: nearly all actives have a fitted effect of over 15% in size; also: potency is read from the fitted curve at half-maximal effect
Summary of the method: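 PGC/ERR reporter cells (NTP line) were seeded 2,000 per well, rested 6 h at 37 C/5% CO2, then pin-dosed with compounds in DMSO for 18 h at 37 C; luciferase read by One-Glo luminescence after 30 min at room temperature.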

[7] = qHTS assay to identify small molecule agonists of the constitutive androstane receptor (CAR) signaling pathway - cell viability counter screen (AID 1224836); also: series mostly up to about 92 µM; nearly all actives have a fitted effect of over 45% in size
Summary of the method: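 23 h treatment, 37 C, 5% CO2. Cell line: HepG2 stably expressing hCAR with a CYP2B6-2.2kb construct. Co-treatment: PK11195, 0.75 uM final. Read-out: CellTiter-Fluor fluorescence intensity.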

[8] = qHTS assay to identify small molecule antagonists of the estrogen related receptor signaling pathway with the pleiotropic PPARgamma coactivator (PGC) from Tox21 10K library (AID 1224841; call rule not given here; also: actives are mostly falling curves and most rising ones were filed inactive; nearly all actives have a fitted effect of over 50% in size; also: potency is read from the fitted curve at half-maximal effect; as to activity, negative = inhibition: series mostly up to about 92 µM)
Summary of the method: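 In the PGC/ERR line, DMSO solutions of test chemicals are pin-delivered to 2,000 cells/well six hours after dispensing. Following eighteen hours' incubation, One-Glo reagent is added and luminescence recorded.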

[9] = molecular target: Nuclear receptor subfamily 1 group I member 3 (Homo sapiens) (UniProt Q14994); experiment: qHTS assay to identify small molecule antagonists of the constitutive androstane receptor (CAR) signaling pathway (AID 1224838); also: nearly all actives have a fitted effect of over 40% in size; also: potency is read from the fitted curve at half-maximal effect
Summary of the method: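 CITCO-stimulated (50 nM final) HepG2 cells stably transfected with hCAR and CYP2B6-2.2kb luciferase were exposed to compounds at 15 concentrations for 24 h at 37 C/5% CO2. A luciferase reagent was added and luminescence recorded after 30 min.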

[10] = molecular target: Thyrotropin receptor (Homo sapiens) (UniProt P16473); experiment: qHTS assay to identify small molecule agonists of the thyroid stimulating hormone receptor (TSHR) signaling pathway (AID 1224843; calls by dose curve; also: nearly all actives have a fitted effect of over 45% in size; also: potency is read from the fitted curve at half-maximal effect)
Thyrotropin receptor (Homo sapiens), sequence (P16473 whole entry, looked up): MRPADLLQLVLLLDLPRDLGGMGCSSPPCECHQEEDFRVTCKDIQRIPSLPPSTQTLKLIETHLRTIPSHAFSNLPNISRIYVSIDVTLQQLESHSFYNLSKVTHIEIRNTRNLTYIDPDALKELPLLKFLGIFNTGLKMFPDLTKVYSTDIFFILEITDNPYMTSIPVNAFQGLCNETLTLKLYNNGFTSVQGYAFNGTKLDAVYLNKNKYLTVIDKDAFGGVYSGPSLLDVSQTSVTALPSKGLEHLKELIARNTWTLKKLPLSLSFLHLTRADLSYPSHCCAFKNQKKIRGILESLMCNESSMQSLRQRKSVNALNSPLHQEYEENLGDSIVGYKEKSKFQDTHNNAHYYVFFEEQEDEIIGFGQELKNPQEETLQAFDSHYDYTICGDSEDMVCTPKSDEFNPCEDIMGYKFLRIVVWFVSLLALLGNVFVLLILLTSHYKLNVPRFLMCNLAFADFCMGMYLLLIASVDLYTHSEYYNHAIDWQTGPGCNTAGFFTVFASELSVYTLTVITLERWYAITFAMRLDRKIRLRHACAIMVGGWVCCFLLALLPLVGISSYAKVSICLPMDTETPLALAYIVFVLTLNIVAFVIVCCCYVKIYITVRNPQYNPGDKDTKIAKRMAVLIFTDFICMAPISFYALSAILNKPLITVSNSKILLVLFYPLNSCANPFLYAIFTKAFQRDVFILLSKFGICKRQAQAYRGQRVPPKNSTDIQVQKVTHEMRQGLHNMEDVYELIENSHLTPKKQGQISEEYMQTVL
Summary of the method: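 Using 15 concentrations per compound in triplicate, cAMP production was monitored in TSHR-HEK293 cells after 30 min compound incubation at RT; HTRF reagents followed, with fluorescence intensity recorded after 1 h.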

For `C=CC(=O)OCCOCCOC(=O)C=C`, the Potency [1] was 38.7 µM (active), the Potency [2] was “inactive” and the Potency [3] was 61.4 µM (active). For the same compound, the Potency [4] was “inactive”, the Potency [5] was 30.8 µM (active) and the Potency [6] was 9.73 µM (active).
For `CC(=O)[O][Al]`, the Potency [1] was “inactive”, the Potency [7] was “inactive” and the Potency [3] was “inactive”. For the same compound, the Potency [8] was “inactive” and the Potency [6] was “inactive”.
With `Clc1ccc2c(c1)CCc1cccnc1C2=C1CCNCC1` the Potency [1] was “inactive”, the Potency [2] was “inactive” and the Potency [3] was “inactive”. For the same compound, the Potency [4] was “inactive”.
For `Cc1nn(C)c(Oc2ccccc2)c1/C=N/OCc1ccc(C(=O)OC(C)(C)C)cc1`, the Potency [1] was “inactive”, the Potency [2] was “inactive” and the Potency [6] was “inactive”.
`CN(C)c1ccc(/C=C/c2ccc([N+](=O)[O-])cc2)cc1` showed a viability change, negative = cytotoxic [1] of 1.01% [at 8.39 µM], a viability change, negative = cytotoxic [7] of 5.96% [at 8.39 µM] and an activity change, negative = cytotoxicity [3] of 11.7% [at 8.39 µM]. The activity, negative = inhibition [9] was 47.3% [at 8.39 µM], the Potency [4] was 0.872 µM (active) and the activation [10] was -1.26% [at 8.39 µM].
With `CCc1cc(C2=C(C(=O)O)N(c3ccccc3C(F)(F)F)S(=O)(=O)c3ccccc32)cc2c1OCO2` the Potency [1] was 7.61 µM (active), the Potency [2] was “inactive” and the Potency [4] was “inactive”. The Potency [8] was 30.3 µM (active) and the Potency [6] was “inactive”.
For `Cc1cccc(Nc2ccccc2)c1`, the Potency [1] was “inactive”, the Potency [7] was “inactive” and the Potency [3] was “inactive”. The Potency [9] was “inactive” and the Potency [5] was “inactive”.
In the case of `CCO[C@H](Cc1ccc(OCCc2ccc(OS(C)(=O)=O)cc2)cc1)C(=O)O`, the Potency [1] is reported as “inactive”, the Potency [7] is reported as “inactive” and the Potency [3] is reported as “inactive”. The Potency [9] was “inactive”, the Potency [4] was “inactive” and the Potency [5] was “inactive”.
With `CCCCCCCCCCCCCCOS(=O)(=O)O` the Potency [7] was “inactive”, the Potency [3] was “inactive” and the Potency [9] was “inactive”. For the same compound, the Potency [4] was “inactive”, the Potency [8] was “inactive” and the Potency [6] was “inactive”.
With `CCCCC1=NC2(CCCC2)C(=O)N1Cc1ccc(-c2ccccc2-c2nn[nH]n2)cc1` the Potency [2] was “inactive”, the Potency [7] was “inactive” and the Potency [3] was “inactive”. For the same compound, the Potency [9] was “inactive” and the Potency [4] was “inactive”.
For `CCCCCCCCCCCCCCCCOS(=O)(=O)O`, the Potency [2] was “inactive”, the Potency [7] was “inactive” and the Potency [3] was “inactive”. For the same compound, the Potency [9] was “inactive”, the Potency [4] was “inactive” and the Potency [8] was “inactive”. For the same compound, the Potency [6] was “inactive”.
With `Cn1c(=O)cc(Oc2ccc(F)cc2F)c2cnc(NCC(C)(C)O)nc21` the Potency [2] was “inactive”, the Potency [7] was “inactive” and the Potency [3] was “inactive”. The Potency [9] was “inactive”, the Potency [4] was “inactive” and the Potency [8] was 34.4 µM (active). For the same compound, the Potency [6] was “inactive”.
With `Cc1ccc(N=Nc2c(O)c(C(=O)O)cc3ccccc23)c(S(=O)(=O)O)c1` the Potency [1] was 21 µM (active), the Potency [9] was “inactive” and the Potency [4] was “inactive”. For the same compound, the Potency [10] was “inactive”.
In the case of `CCCCC(CC)CN1C(=O)C2C3C=CC(C3)C2C1=O` (stereo unspecified), the Potency [2] is reported as “inactive”, the Potency [7] is reported as “inactive” and the Potency [3] is reported as “inactive”. For the same compound, the Potency [9] was “inactive”, the Potency [4] was 30.6 µM (active) and the Potency [5] was “inactive”. For the same compound, the Potency [8] was “inactive” and the Potency [6] was “inactive”.
In the case of `CCc1c(C(=O)NN2CCCCC2)nn(-c2ccc(Cl)cc2Cl)c1-c1ccc(Br)cc1`, the Potency [2] is reported as “inactive”, the Potency [7] is reported as “inactive” and the Potency [3] is reported as “inactive”. For the same compound, the Potency [9] was 21.7 µM (active), the Potency [4] was “inactive” and the Potency [8] was 4.86 µM (active). For the same compound, the Potency [6] was “inactive” and the Potency [10] was “inactive”.
With `CN(C)C(=O)NC1(c2ccccc2)CCN(CC[C@@]2(c3ccc(F)c(F)c3)CN(C(=O)c3ccccc3)CCO2)CC1` the Potency [2] was “inactive”, the Potency [7] was “inactive” and the Potency [3] was “inactive”. For the same compound, the Potency [6] was “inactive” and the Potency [10] was “inactive”.
With `CCCOC(C(=O)OC1CCN(C)CC1)(c1ccccc1)c1ccccc1` the Potency [2] was “inactive”, the Potency [7] was “inactive” and the Potency [4] was “inactive”. For the same compound, the Potency [8] was “inactive”, the Potency [6] was “inactive” and the Potency [10] was “inactive”.
For `CCCNCC(O)COc1ccccc1C(=O)CCc1ccccc1` (stereo unspecified), the Potency [7] was “inactive”, the Potency [3] was “inactive” and the Potency [9] was “inactive”. For the same compound, the Potency [4] was “inactive”, the Potency [5] was “inactive” and the Potency [10] was “inactive”.
In the case of `CN(C)CCCN1c2ccccc2Sc2ccccc21`, the Potency [2] is reported as “inactive”, the Potency [7] is reported as “inactive” and the Potency [3] is reported as “inactive”. The Potency [9] was “inactive”, the Potency [4] was “inactive” and the Potency [8] was “inactive”. The Potency [6] was “inactive”.
With `CC(=O)c1ccc2c(c1)N(CCCN(C)C)c1ccccc1S2` the Potency [2] was “inactive”, the Potency [7] was “inactive” and the Potency [3] was “inactive”. The Potency [9] was “inactive”, the Potency [4] was “inactive” and the Potency [5] was “inactive”. The Potency [10] was “inactive”.
In the case of `C[C@H](CCC(=O)O)[C@H]1CC[C@H]2[C@@H]3CC[C@@H]4C[C@H](O)CC[C@]4(C)[C@H]3C[C@H](O)[C@]12C`, the Potency [2] is reported as “inactive”, the Potency [7] is reported as “inactive” and the Potency [3] is reported as “inactive”. The Potency [9] was “inactive”.
For `CCOc1ccc(N)c([N+](=O)[O-])c1`, the Potency [2] was “inactive”, the Potency [7] was “inactive” and the Potency [3] was “inactive”. For the same compound, the Potency [9] was “inactive”, the Potency [4] was “inactive” and the Potency [8] was “inactive”. The Potency [6] was “inactive”.
In the case of `CCCCc1nc2cccnc2n1Cc1ccc(-c2ccccc2-c2nnn[nH]2)cc1`, the Potency [7] is reported as “inactive”, the Potency [9] is reported as “inactive” and the Potency [4] is reported as “inactive”. The Potency [5] was “inactive” and the Potency [10] was “inactive”.
In the case of `COc1ccc(C(=O)c2ccc(OC)cc2O)c(O)c1`, the Potency [2] is reported as 28.5 µM (active), the Potency [7] is reported as “inactive” and the Potency [3] is reported as “inactive”. The Potency [9] was “inactive”, the Potency [4] was 9.76 µM (active) and the Potency [5] was “inactive”. The Potency [8] was “inactive”, the Potency [6] was 4.89 µM (active) and the Potency [10] was “inactive”.
With `CN1CCC(=C2c3ccccc3Sc3ccccc32)CC1` the Potency [2] was “inactive”, the Potency [7] was “inactive” and the Potency [3] was “inactive”. For the same compound, the Potency [9] was “inactive”, the Potency [4] was “inactive” and the Potency [8] was “inactive”. The Potency [6] was “inactive”.
With `OCCN1CCN(CCCN2c3ccccc3C=Cc3ccccc32)CC1` the Potency [2] was “inactive”, the Potency [9] was “inactive” and the Potency [4] was “inactive”. The Potency [5] was “inactive” and the Potency [10] was “inactive”.
With `CCOC(=O)C1=C[C@]2(CC)CCCN3CCc4c(n1c1ccccc41)[C@@H]32` the Potency [2] was “inactive”, the Potency [7] was “inactive” and the Potency [3] was “inactive”. For the same compound, the Potency [9] was “inactive”, the Potency [5] was “inactive” and the Potency [10] was 18.8 µM (active).
In the case of `CCOC(=O)COC(=O)c1cc(Oc2ccc(C(F)(F)F)cc2Cl)ccc1[N+](=O)[O-]`, the Potency [2] is reported as “inactive”, the Potency [7] is reported as “inactive” and the Potency [3] is reported as “inactive”. The Potency [9] was “inactive” and the Potency [5] was “inactive”.
In the case of `CCOC(=O)NCCOc1ccc(Oc2ccccc2)cc1`, the Potency [2] is reported as 31.7 µM (active), the Potency [7] is reported as “inactive” and the Potency [3] is reported as “inactive”. For the same compound, the Potency [9] was “inactive”, the Potency [4] was 48.6 µM (active) and the Potency [5] was “inactive”. For the same compound, the Potency [6] was “inactive”.
